Bioassay records (PubChem)
MITF primary – MITF inhibitors, primary screen, biochemical, AlphaScreen, human | Microphthalmia-associated transcription factor (Homo sapiens), O75030 | AlphaScreen MITF homodimerization, bead proximity signal | inhibition, % at 2.6 µM | actives 0.91% (n = 650,000) | AID 1259374, 2018; in the data active = inhibition above about 50%
Target sequence (O75030 whole entry, looked up): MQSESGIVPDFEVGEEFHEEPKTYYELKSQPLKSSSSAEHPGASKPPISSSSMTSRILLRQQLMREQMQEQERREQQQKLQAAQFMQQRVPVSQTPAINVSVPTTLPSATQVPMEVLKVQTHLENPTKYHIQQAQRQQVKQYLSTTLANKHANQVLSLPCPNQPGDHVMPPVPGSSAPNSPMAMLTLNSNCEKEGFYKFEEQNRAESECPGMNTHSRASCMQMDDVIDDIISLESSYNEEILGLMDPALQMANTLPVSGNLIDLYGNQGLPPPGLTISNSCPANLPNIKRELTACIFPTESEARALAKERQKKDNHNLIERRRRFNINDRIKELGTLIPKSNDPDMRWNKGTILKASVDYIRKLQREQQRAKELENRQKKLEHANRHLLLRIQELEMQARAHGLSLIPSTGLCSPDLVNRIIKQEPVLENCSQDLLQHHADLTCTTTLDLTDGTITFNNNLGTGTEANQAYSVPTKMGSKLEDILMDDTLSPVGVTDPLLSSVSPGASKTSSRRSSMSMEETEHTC
FBW7 act – FBW7 E3 ligase activators, primary screen, biochemical, AlphaScreen, human; AlphaScreen FBW7–phospho-cyclin E peptide binding, activator screen; AID 1259310, 2017; F-box/WD repeat-containing protein 7 (Homo sapiens), Q969H0; actives 0.13% (n = 650,000); normalized activity (activation), % at 26.1 µM; in the data active = normalized activity above about 1.9%;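 also: purified mutant Fbw7 with reduced substrate affinity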
GPR151 activ – activators of human GPR151, primary screen, cell-based, PathHunter beta-arrestin, luminescence; activation, % at 11.2 µM; actives 1% (n = 650,000); AID 1508602, 2020; PathHunter beta-arrestin GPR151 cells; in the data active = activation above about 4.9%
TEAD-YAP inh – TEAD-YAP interaction inhibition, primary screen, TEAD-YAP interaction inhibitor project, luminescence, HEK-TIYL cells; AID 1259422, 2018; actives 1.4% (n = 640,000); TEAD-Gal4/YAP UAS-luciferase luminescence; inhibition, % at 9.12 µM; in the data active = inhibition above about 32%
GPR151 conf act – GPR151 activators, triplicate retest, confirmation, cell-based, PathHunter beta-arrestin, luminescence. 6,700 tested, under 10 active. AID 1508609, 2020. shares compounds with GPR151 activ. GPR151 PathHunter beta-arrestin cells, 90 min; % of EA-reagent control over plate median. activation, % at 11.2 µM;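 active = mean percent activation across replicates above the confirmation screen cutoff of 4.91%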
GPR119 counter – GPR119 activators in beta-arrestin cells, counter-screen for GPR151 activator project, cell-based, PathHunter beta-arrestin, luminescence, triplicate | actives 0.3% (n = 6,700) | shares compounds with GPR151 activ | AID 1508611, 2020 | 90 min; 0 = compound-well median, 100 = enzyme-acceptor control | activation, % at 11.2 µM;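 active = mean percent activation in the counterscreen above 29.09%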;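 also: counterscreen on off-target GPR119 to flag nonselective hits from the GPR151 activator screen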
Large screens that a line does not name were inactive (follow-up assays come after a bar, where shown); ! = not active in a repeat. Shown are actives, neighbours in structure and some others; about 3.5% of the full set was active somewhere.

Cc1ccccc1C(=O)NCc1nc(-c2ccccc2)no1	GPR151 activ 6.9 | GPR151 conf act inactive | GPR119 counter inactive
COc1ccc(-n2nnc3c(N4CCN(C(=O)CC5CCCCC5)CC4)ncnc32)cc1	none
COc1cccc(NC(=O)NNC(=O)c2cc3occc3[nH]2)c1	GPR151 activ 5.0 | GPR151 conf act inactive | GPR119 counter inactive
Nn1cnn2c(SCC(=O)Nc3ccc(Cl)c(Cl)c3)nnc12	none
O=C1c2ccccc2C(=O)C1(Nc1ccc(Br)cc1)c1ccccc1	GPR151 activ 6.9 | GPR151 conf act inactive | GPR119 counter inactive
O=C(COc1ccccc1)NCCc1cn2ccsc2n1	GPR151 activ 5.0 | GPR151 conf act inactive | GPR119 counter inactive
CCc1ccc(C(=O)COC(=O)c2ccc(S(C)(=O)=O)c([N+](=O)[O-])c2)cc1	none
O=C(CCCN1C(=O)c2cccnc2C1=O)Nc1ccc(C(F)(F)F)cc1	GPR151 activ 9.0 | GPR151 conf act inactive | GPR119 counter inactive
NNC(=O)CSc1nc2cccnc2s1	GPR151 activ 5.1 | GPR151 conf act inactive | GPR119 counter inactive
COCCNC(=O)c1cc(C)nn1-c1ccccc1	none
Nc1ccc2nc(SCC(=O)c3ccc(Cl)cc3)sc2c1	GPR151 activ 6.6 | GPR151 conf act inactive | GPR119 counter inactive
CCCCN(CC)C(=O)/C=C/c1cc(OC)c(OC)c(OC)c1	GPR151 activ 5.0 | GPR151 conf act inactive | GPR119 counter inactive
COc1ccc(OC)c(CN2CCN(Cc3ccc(OC)c(OC)c3OC)CC2)c1	none
CN1CCN(CC(=O)N2c3ccccc3Sc3ccc(C(F)(F)F)cc32)CC1	none
COCCC(=O)Nc1ccc2c(c1)CN(C(=O)c1ccc(CSC)o1)CC2	GPR151 activ 9.4 | GPR151 conf act inactive | GPR119 counter inactive
Cc1nc(N2CCC(C(N)=O)CC2)c2c(-c3cccs3)csc2n1	GPR151 activ 5.4 | GPR151 conf act inactive | GPR119 counter inactive
CN(/N=C/c1c(-c2ccccc2)nc2ccccn12)C(N)=S	none
CCn1c2ccccc2c2cc(NC(=O)Cn3c4ccccc4c(=O)c4ccccc43)ccc21	none
Cc1cc(N2CCN(C(=O)c3ccc(Br)cc3)CC2)c(F)cc1[N+](=O)[O-]	GPR151 activ 6.9 | GPR151 conf act inactive | GPR119 counter inactive
Cc1ccc(-c2csc(N3CCN(CC(=O)Nc4ccc([N+](=O)[O-])cc4)CC3)n2)cc1	GPR151 activ 7.0 | GPR151 conf act inactive | GPR119 counter inactive
O=C(NNC(=O)C1CCCCC1)c1cnccn1	none
CCCCN(CCCC)c1nc(C)cc(=O)[nH]1	GPR151 activ 5.1! | GPR151 conf act inactive | GPR119 counter inactive
COc1ccc(-c2oc3ncn4nc(-c5cccc6ccccc56)nc4c3c2-c2ccc(OC)cc2)cc1	GPR151 activ 5.3 | GPR151 conf act inactive | GPR119 counter inactive
O=C(Oc1ccccc1)c1ccc(NC(=O)c2cc(S(=O)(=O)N3CCOCC3)ccc2Cl)cc1	none
CCCOc1ccc2c3c(c(=O)oc2c1)CCC3	GPR151 activ 7.9 | GPR151 conf act inactive | GPR119 counter inactive
CCN(CC)S(=O)(=O)c1ccc(-c2csc(=Nc3ccc(F)cc3)n2CCc2ccc(OC)cc2)cc1	none
CCN1CCN(C(=S)SCc2cn3cccnc3n2)CC1	none
CCCc1cc(=O)[nH]c(SCC(=O)Nc2nonc2N)n1	none
Cc1nnc2nc(-c3ccc(NC(=O)CCCN4CCCC4=O)cc3)cn2c1C	none
C=C1c2cc(OC)ccc2NC(=O)N1CC	GPR151 activ 5.5 | GPR151 conf act inactive | GPR119 counter inactive
N#C/C=C(\c1ccc(F)cc1)N1CCOCC1	GPR151 activ 8.4 | GPR151 conf act inactive | GPR119 counter inactive
Cc1ccc(C)n1CCN1CCN(S(=O)(=O)c2ccccc2)CC1	GPR151 activ 5.1 | GPR151 conf act inactive | GPR119 counter inactive
CCCC(=O)Nc1nnc(S(=O)(=O)N(CC)c2ccc(Cl)cc2)s1	none
O=C(CSc1nc(-c2ccccc2)cs1)NCc1ccc2c(c1)OCO2	none
CC(=O)CSc1nnc(C)n1-c1ccc(N(C)C)cc1	none
Cc1cnc(Cl)nc1NCCc1ccc(O)cc1	none
CC(=O)N1CCC2(CC1)N=C(C)C(c1ccccc1)=N2	GPR151 activ 7.1 | GPR151 conf act inactive | GPR119 counter inactive
CC(=O)c1ccc(NC(=O)C(=O)NC2CCCc3ccccc32)cc1 (stereo not drawn)	GPR151 activ 6.7 | GPR151 conf act inactive | GPR119 counter inactive
Cc1ccc(S(=O)(=O)N(CC(=O)N2CCC(C)CC2)c2ccc(C)c(Cl)c2)cc1	none
COc1ccc(CCNc2ccnc(Nc3ccc(-n4ccnc4)cc3)n2)cc1	GPR151 activ 6.5, TEAD-YAP inh 82 | GPR151 conf act inactive | GPR119 counter 38
COc1ccc(C(C)=O)cc1CN(C)C	GPR151 activ 6.6 | GPR151 conf act inactive | GPR119 counter inactive
Cc1cc2ncn(S(=O)(=O)c3ccc(Cl)c(Cl)c3)c2cc1C	none
CCS(=O)(=O)c1ncc(Cl)c(C(=O)Nc2ccc(Cl)cc2)n1	none
COC(=O)Cn1nnc2c(cnn2-c2ccccc2)c1=O	none
COc1ccc(CCNC(=O)c2sc3nc(C)nc(N4CCCCC4)c3c2C)cc1OC	GPR151 activ 24.6 | GPR151 conf act inactive | GPR119 counter inactive
COc1ccc(OC)c(-n2c(C)cn3c4c(=O)n(C)c(=O)n(C)c4nc23)c1	none
CCOc1ccccc1Nc1nnc(SCc2nnc(-c3cccs3)o2)s1	none
Cc1ccccc1OCC(=O)NNC(=O)C(F)(F)F	GPR151 activ 5.1 | GPR151 conf act inactive | GPR119 counter inactive
COc1ccc(Cl)cc1C(=O)n1nc(C)cc1C	GPR151 activ 9.6 | GPR151 conf act inactive | GPR119 counter inactive
Cc1nc(C)n(-c2ccc(Nc3nccc(-c4cc(F)cc(N5CCOCC5)c4)n3)cc2F)n1	none
